SMILES strings stand for the structures. Results filed as inconclusive are left out. Entries that show only a call come without a potency. Calls of active or inactive are those of the source. Calls follow the shape of the dose curve; as a rule, active = well fitted cell-killing curve with a large enough effect in the repeat runs; inconclusive = weak or mixed curves, or effect the other way; inactive = no such curve, though single readings can be large or run the other way.
Potency is read from the fitted curve at half-maximal effect.

A short description of the assay: qHTS assay to identify small molecule antagonists of the thyroid receptor (TR) signaling pathway - cell viability counter screen (AID 743064). Also: nearly all actives have a fitted effect of over 50% in size. The note with it: GH3.TRE-Luc viability, CellTiter-Fluor, 24 h; series mostly up to 70.3 µM. The source says:
National Center for Advancing Translational Sciences [NCATS]
NIH Chemical Genomics Center [NCGC]
U.S. Environmental Protection Agency [EPA]
National Institutes of Environmental Health Sciences [NIEHS]
National Toxicology Program [NTP]
U.S. Food and Drug Administration [FDA]
Thyroid receptor (TR), a nuclear hormone receptor, plays an important role in development, proliferation, differentiation, metabolism, brain function, and cardiovascular system. […] To profile the Tox21 10K compound library in TR signaling, a cell-based GH3-TRE-Luc assay (GH3.TRE-Luc cell line, developed by the laboratory of Dr. Albertinka J. Murk, Wageningen University) was used to measure the inhibition of TR. GH3 (rat pituitary tumor) cells stably expressing a TR activity sensor consisting of two TR response elements and a luciferase reporter gene. The cytotoxicity of the Tox21 compound library against the GH3.TRE-Luc cell line was tested in parallel by measuring the cell viability using CellTiter-Fluor assay (Promega, Madison, WI) in the same wells.
Tox21 Assay Protocol Summary:
GH3.TRE-Luc cells were dispensed at 1500 cells/4 uL/well into 1536-well white solid bottom plates using a Multidrop Combi dispenser (Thermo Fisher Scientific Inc., Waltham, MA). After the assay plates were incubated at 37 C for 4 hours, 23 nL of library compound or DMSO controls was transferred to the assay plates by a pintool station (Kalypsys, San Diego, CA), followed by addition of 1 ul of T3 (1 nM, final concentration in the wells) to stimulate TR transactivation. The assay plates were incubated at 37 C for 23.5 h, and then 1 uL of CellTiter-Fluor reagent (Promega, Madision, WI) of measuring cytotoxicity was added to each well using a Bioraptr Flying Reagent Dispenser (FRD) workstation (Beckman Coulter, Indianapolis, IN, USA). The plates were incubated at 37C and 5% CO2 for additional 30 min, and fluorescence intensity was measured by a ViewLux plate reader (PerkinElmer, Shelton, CT).
In general terms: Quantitative high-throughput screening tests each substance at several concentrations.
In the case of `O=[N+]([O-])c1ccc2ncccc2c1`, the Potency result was “inactive”. For `CS(=O)(=O)c1ccc([C@@H](C[C@H]2CCC(=O)C2)C(=O)Nc2cnccn2)cc1Cl` the value was “inactive”.

Take `CCCCCCCCCCCC(=O)OCC(O)CO` (stereo not given): the Potency result is “inactive”. In the case of `CC/C=C\C/C=C\C/C=C\CCCCCCCC(=O)OCC`, the Potency result is “inactive”. For `O=S(=O)(Cl)c1c(Cl)cccc1Cl` the value was “inactive”; for `COC(OC)OC`, “inactive”; for `COc1ccc(C)cc1`, “inactive”. For `COc1ccc(N)c([N+](=O)[O-])c1` the value was “inactive”; for `CC(C)CC(O)CC(C)C`, “inactive”. As to `O=C(O)CN1C(=O)c2cccc3cccc(c23)C1=O`, the Potency entry was “inactive”. For `C/C(C=O)=C\c1ccccc1` the value was “inactive”; for `COc1ccc(-c2cc(C(F)F)nn2-c2ccc(S(N)(=O)=O)cc2)cc1F`, “inactive”; for `O=C(NS(=O)(=O)/C=C/c1ccccc1)c1ccc(F)cc1Cl`, “inactive”. For `CC1CCCC(=O)C1=O` (stereo not given) the value was “inactive”; for `CCC(C)(C)C(=O)O`, “inactive”; for `C[C@@H]1C[C@H]2[C@@H]3CCC4=CC(=O)C=C[C@]4(C)[C@@]3(F)[C@@H](O)C[C@]2(C)[C@@]1(O)C(=O)COP(=O)(O)O`, “inactive”. As for `Nc1nc(-c2ccc([N+](=O)[O-])cc2)cs1`, the Potency entry was “inactive”.

For `C=C(C)c1ccccc1`, the Potency entry was “inactive”. Consider `CN1CCCN(C(c2ccccc2)c2ccc(Cl)cc2)CC1` (stereo not given), for which the Potency was 6.68 µM (active).

In the case of `CCCCC(CC)COS(=O)(=O)O` (stereo not given), the Potency entry was “inactive”. For `O=C(c1ccccc1)C1CCC1` the value was “inactive”; for `O[C@@H](CNC[C@H](O)[C@H]1CCc2cc(F)ccc2O1)[C@@H]1CCc2cc(F)ccc2O1`, 10.6 µM (active); for `CCN(CC)c1cccc(O)c1`, “inactive”. Take `CC(C)(C)C(O)/C=C/c1ccc2c(c1)OCO2` (stereo not given): the Potency entry was “inactive”.

For `Cc1ccccc1S(N)(=O)=O`, the Potency result was “inactive”. In the case of `O=CNNC=O` it was “inactive”; in that of `C=CC(=O)NC(C)C`, “inactive”.

As for `NC(=O)CCCCC(N)=O`, the Potency result was “inactive”. In the case of `O=[N+]([O-])C1(Br)COCOC1` it was 17.2 µM (active); in that of `N[C@@H](Cc1cc(I)c(O)c(I)c1)C(=O)O`, “inactive”; in that of `SCCc1cnccn1`, “inactive”. For `CCC(CO)(CO)CO` the value was “inactive”; for `Nc1c(Cl)cc(Cl)cc1[N+](=O)[O-]`, “inactive”; for `Cc1ccc2c(c1)CCCN2`, “inactive”. In the case of `CCN(CC)C(=O)/C(C#N)=C/c1cc(O)c(O)c([N+](=O)[O-])c1` it was “inactive”; in that of `O=C(O)CO`, “inactive”; in that of `CCCCCCCC(=O)OCCCCCC`, “inactive”.

Consider `COc1cc(C(C)=O)ccc1OCCCN1CCC(c2noc3cc(F)ccc23)CC1`, for which the Potency is 21.1 µM (active).

In the case of `CNC1CCCN(c2c(F)cc3c(=O)c(C(=O)O)cn(C4CC4)c3c2OC)C1` (stereo not given), the Potency entry was “inactive”. For `Nc1ccc(S(=O)(=O)NCc2ccccc2)cc1` the value was “inactive”.

The record behind these values is PubChem BioAssay (Tox21).
